Assay results: PubChem BioAssay AID686934 (National Center for Advancing Translational Sciences (NCATS), 2013)
Inconclusive results are not listed. Calls of active or inactive are those of the source. The call rests on the fitted dose curve; in most records, active means well fitted curve in the direction sought with a large enough effect; inconclusive means small, poorly fitted or top-dose-only effect, or another doubt; inactive means no such curve, though single readings can be large or run the other way.

Experiment: qHTS screen for small molecules that inhibit ELG1-dependent DNA repair: SAR in Cell-Based Luciferin Counter Assay
Settings: cell-based luciferase counter-screen, luminescence; series mostly up to 45.7 µM
Text: Cancer cells divide rapidly compared to normal cells in the body. During cell division, cancer cells need to duplicate their genome by DNA replication. The failure of genome duplication leads to cancer cells' death. Therefore, inhibitors of DNA replication could specifically kill cancer cells. Based on this concept, many chemotherapeutic agents were developed and have been used to treat cancer patients. However, there are a limited number of agents available in the clinical setting, and some of those that do exist have low efficacy and severe side effects. Therefore, if we can find the compounds that effectively block DNA replication either by directly damaging DNA or by inhibiting other cellular mechanisms, the options for cancer treatment will be broadened. With this in mind, we developed a quantitative high-throughput ELG1-luciferase reporter gene assay. Small molecules that specifically block ELG1 function in response to DNA damage can be identified by monitoring the suppression of luciferase activity. Since ELG1 defines a pathway for repairing DNA damage, agents blocking ELG1 function can be used to sensitize cancer cells to chemotherapeutic agents whose mechanism of action involves the induction of DNA damage. This assays is a counterscreen, that is more specifically, a cell-based luciferase assay following treatment with putative ELG1 antagonists to eliminate luciferase enhancers/inhibitors NIH Molecular Libraries Probe Production Network [MLPCN] NIH Chemical Genomics Center [NCGC] MLPCN Grant: R03 MH092164 Assay Provider: Kyungjae Myung, NHGRI, NIH
3 uL of substrate reagent will be pipetted into each well in 1536-well white, solid-bottom plates using a FRD dispenser, followed by addition of 23 nL of DMSO or compounds by pintool. After compound addition, 1 µL of luciferase will be added into the wells. The plates will be read in a ViewLux CCD-based plate reader.

Row | SMILES | outcome
1 | CCCC(=O)O[C@@H]1[C@@H](C)[C@@]2(O)[C@@H](C=C(CO)C[C@]3(O)C(=O)C(C)=C[C@@H]23)[C@@H]2C(C)(C)[C@]12OC(=O)CCC | inactive
2 | O=C(CCl)c1ccc(O)c(O)c1 | inactive
3 | CN[C@@H]1C[C@@]2(C)O[C@@H]([C@@H]1OC)n1c3ccccc3c3c4c(c5c6ccccc6n2c5c31)C(=O)NC4 | inactive
4 | CC(=O)OCC1=C[C@H]2[C@@H]3C(C)(C)[C@]3(OC(=O)Cc3ccccc3)C[C@@H](C)[C@]2(O)[C@@H]2C=C(C)C(=O)[C@@]2(O)C1 | inactive
5 | CCCSc1ccc2nc(NC(=O)OC)[nH]c2c1 | inactive
6 | CCCCCC1C(=O)O[C@H](C)[C@@H](NC(=O)c2cccc(NC=O)c2O)C(=O)OC(C)C1OC(=O)CC(C)C (stereo partly specified) | inactive
